Assay results from PubChem BioAssay AID1850 (Southern Research Specialized Biocontainment Screening …, 2009).
About 1,000 (0.32%) of roughly 310,000 compounds were called active. A selection follows. Results with a measured potency or affinity are listed apart. Values without a mark were called inactive. No rule for the calls is given here.

Test: PhoP regulon inhibitors, Salmonella typhi PhoP promoter GFP reporter, confirmatory (AID 1850);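 also: 0% = induced wells with vehicle and 100% = uninduced wells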
Conditions: fluorescence, 4 h, at 50 µM, active compounds read high
`COc1ccc(CCN2CC(C(=O)NCCc3ccccc3C)CCC2=O)cc1` (stereo unspecified) showed an inhibition of 0.24%.
With `COc1cc(Br)cc(/C=N/NC(=O)Cc2ccccc2)c1O` the inhibition was 5.08%.
With `Oc1c(C=NCc2ccc(F)cc2)[nH]c2ccc(Br)c(Cl)c12` the inhibition was -22.5%.
In the case of `CN(/N=C/c1cc(Br)cc(Br)c1O)c1ccccc1`, the inhibition is reported as 2.46%.
Molecule `Oc1c(Br)cc(Br)cc1/C=N/N1CCN(Cc2ccccc2)CC1` has an inhibition of -8.57%.
In the case of `O/N=C/c1cc(Br)ccc1OCc1ccc(F)cc1`, the inhibition is reported as 3.46%.
For `O=C(Cc1ccccc1)N/N=C/c1cc(Br)cc(Br)c1O`, the inhibition was 6.54%.
`Oc1cccc(/C=N/N=C/c2cccc(O)c2O)c1O` showed an inhibition of 21.8%.
Molecule `Oc1cccc(C=NCc2ccccc2)c1` has an inhibition of -11.2%.
In the case of `CCN(CC)CC(C)CNC(=O)CC(C(=O)N1CCc2ccccc21)n1ccnc1` (stereo unspecified), the inhibition is reported as -1.96%.
Work on `CC1(C)C2(C#N)C(N)=NC3(OCCO3)C12C#N` (stereo unspecified) yielded an inhibition of 4.42%.
In the case of `Cc1ccc(S(=O)(=O)N(C)c2ccc(N)cc2)cc1`, the inhibition is reported as 8.98%.
For `Cc1ccc2nc(SCc3nc4cc(Cl)ccc4c(=O)[nH]3)[nH]c2c1`, the inhibition was -3.53%.
`COc1cccc(C2C(=O)N(C3CCCCC3)CC(=O)N2Cc2ccc(F)cc2)c1` (stereo unspecified) showed an inhibition of -2.24%.
`CC[N+](C)(C)CC/C=C1/c2ccccc2Sc2ccc(Cl)cc21` showed an inhibition of 5.02%.
Work on `CN1CCN(CCC=C2c3ccccc3Sc3ccc(S(=O)(=O)N(C)C)cc32)CC1` yielded an inhibition of -2.21%.
Molecule `OCCN1CCN(CC/C=C2/c3ccccc3Sc3ccc(C(F)(F)F)cc32)CC1` has an inhibition of -0.41%.
In the case of `CN1CCN(CC/C=C2/c3ccccc3Sc3ccc(S(=O)(=O)N(C)C)cc32)CC1`, the inhibition is reported as 3.38%.
Work on `C[N+](C)(C)CC/C=C1/c2ccccc2CSc2ccccc21` yielded an inhibition of -7.79%.
`OCCN1CCN(CC/C=C2/c3ccccc3Sc3ccc(Cl)cc32)CC1` showed an inhibition of 5.06%.
In the case of `O=C1[C@@H]2Cc3c([nH]c4ccccc34)C(c3ccc(Cl)cc3)N2C(=O)CN1CCO` (stereo partly specified), the inhibition is reported as 3.36%.
Work on `CC(=O)NC(=S)Nc1ccccc1N1CCCCC1` yielded an inhibition of -7.09%.
For `COc1ccc(-c2nnc(-c3ccccc3O)o2)cc1`, the inhibition was 3.32%.
`CCC(C(=O)N1CCCCCC1)n1nc(C)n2c(cc3occc32)c1=O` (stereo unspecified) gave an inhibition of -32.5%.
`CS(=O)(=O)N(CC(=O)Nc1ccccc1C(=O)NCc1ccco1)c1ccc2c(c1)OCCO2` showed an inhibition of -8.68%.
For `Cc1c(C(=O)N2CCOCC2)sc2ncn(CC(=O)N3CCC(C)CC3)c(=O)c12`, the inhibition was 0.7%.
